CSC inhib = cancer stem cell viability inhibitors, primary screen, luminescence; inhibition, % at 7.5 µM; actives 1.1% (n = 300,000); cancer stem cell-like cells viability; AID 2717, 2010; in the data active = inhibition above about 75%; tested in HMLE shEcad cells
Gli-Sufu antag = Gli-Sufu pathway antagonists, primary screen, luciferase luminescence, Sufu-KO-LIGHT cells, uHTS | Sufu-KO-LIGHT fibroblasts, Gli luciferase reporter luminescence | inhibition, % at 5 µM | actives 0.74% (n = 340,000) | AID 588413, 2011;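 active = inhibition above about 55%, limit read from the data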;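 also: 0% = DMSO-treated cells and 100% = wells with medium but no cells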
Shn3 3UTR inh = reduction of Shn3 3'UTR firefly luciferase signal, primary screen, Schnurri-3 inhibitor project, cell-based, Clone20 osteoblasts, set 2. inhibition, % at 12.5 µM. actives 0.52% (n = 360,000). Clone20 osteoblast Shn3 3'UTR firefly luciferase, 24 h;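 active = mean inhibition of at least 75% with every replicate also reaching 75%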;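 also: 0% = median of neutral control wells and 100% = pilot-screen positive control compound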
Beta cell apopt = inhibitors of cytokine-induced beta cell apoptosis, primary screen, luminescence; INS-1E cytokine-induced death, ATP luminescence, 48 h; percent of positive-control rescue, neutral wells zero; protection from apoptosis, % (test concentration not listed); actives 0.8% (n = 300,000);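 active = Every replicate reaches about 75%, or at least half do and their mean reaches it too, limit read from the data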;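 also: 0% = cytokine-treated negative control wells and 100% = positive control rescue; higher means more ATP so stronger rescue from cytokine killing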
Mdm2 MdmX PPI = inhibitors of human Mdm2-MdmX association, primary screen, cell-based, luminescence, split luciferase, SaOS-2, uHTS | Protein Mdm4 (Homo sapiens) + E3 ubiquitin-protein ligase Mdm2 (Homo sapiens), … | SaOS-2 split-luciferase Mdm2/MdmX complementation | inhibition, % at 8 µM | actives 3% (n = 330,000) | AID 485346, 2010;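 active = inhibition of at least 50% at 8 µM in the primary screen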
Target sequence (O15151 whole entry, looked up): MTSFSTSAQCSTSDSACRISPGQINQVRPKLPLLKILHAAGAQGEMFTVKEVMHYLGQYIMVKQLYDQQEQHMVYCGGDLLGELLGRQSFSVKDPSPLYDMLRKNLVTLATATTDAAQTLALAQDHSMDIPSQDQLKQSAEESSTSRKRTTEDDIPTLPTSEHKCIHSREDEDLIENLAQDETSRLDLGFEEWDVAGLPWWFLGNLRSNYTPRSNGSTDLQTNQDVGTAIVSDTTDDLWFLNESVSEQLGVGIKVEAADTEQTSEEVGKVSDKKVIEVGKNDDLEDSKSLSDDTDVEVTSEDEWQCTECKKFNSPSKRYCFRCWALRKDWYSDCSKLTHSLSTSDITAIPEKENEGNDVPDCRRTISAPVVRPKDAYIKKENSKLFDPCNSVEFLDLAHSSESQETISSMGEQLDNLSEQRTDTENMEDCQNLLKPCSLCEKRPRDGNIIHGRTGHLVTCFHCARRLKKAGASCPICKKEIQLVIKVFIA
Target sequence (Q00987 whole entry, looked up): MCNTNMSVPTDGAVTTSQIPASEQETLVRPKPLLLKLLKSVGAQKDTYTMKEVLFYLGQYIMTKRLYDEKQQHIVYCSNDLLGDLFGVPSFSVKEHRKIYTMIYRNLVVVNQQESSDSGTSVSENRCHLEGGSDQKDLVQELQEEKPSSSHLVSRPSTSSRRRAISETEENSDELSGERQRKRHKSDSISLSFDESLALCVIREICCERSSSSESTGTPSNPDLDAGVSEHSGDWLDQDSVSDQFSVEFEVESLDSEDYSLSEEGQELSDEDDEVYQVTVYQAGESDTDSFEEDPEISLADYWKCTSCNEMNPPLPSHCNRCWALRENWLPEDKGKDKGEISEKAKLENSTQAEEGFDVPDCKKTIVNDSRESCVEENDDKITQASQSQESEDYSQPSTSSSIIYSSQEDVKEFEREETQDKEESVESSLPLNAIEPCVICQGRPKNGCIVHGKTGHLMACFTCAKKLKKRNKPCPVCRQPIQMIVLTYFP
PAX8 inh HTS = inhibitors of PAX8-driven TPO luciferase reporter, primary screen, RMG-I cells, single concentration. SteadyGlo, 24 h. inhibition, % at 12.6 µM. actives 1.2% (n = 360,000);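 active = mean replicate inhibition at least 60% with every replicate also reaching 60%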;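 also: luciferase light reporting Pax8 driven TPO promoter activity; plate controls were median of neutral control wells for no effect and mitoxantrone controls for full effect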
* hit, by the source's call; nt = no result given. Only some compounds are listed: those with a hit (about 4% of all), similar ones and a draw of the others.

SMILES	CSC inhib	Gli-Sufu antag	Shn3 3UTR inh	Beta cell apopt	Mdm2 MdmX PPI	PAX8 inh HTS
C[C@@H]1CN([C@@H](C)CO)C(=O)Cc2cc(NC(=O)C3CC3)ccc2O[C@@H]1CN(C)C(=O)Nc1ccc(C(F)(F)F)cc1	nt	nt	nt	nt	nt	9
COc1cc(OC)cc(C(=O)NNC(=S)NC(=O)c2cccnc2)c1	16	-8	4	6	16	-4
CCOc1ccc(C(=O)O/N=C(\N)c2ccccn2)cc1OCC	-11	-44	-97	-5	48	-139
CCc1ccc2c(c1)Sc1ccccc1CC2N1CCN(C)CC1 (stereo not drawn)	35	7	-4	4	44	21
C[C@H]1CN([C@@H](C)CO)C(=O)c2cccc(NS(C)(=O)=O)c2O[C@H]1CN(C)C(=O)NC1CCCCC1	nt	nt	nt	nt	nt	3
COc1ccc(/C=C/c2ccc3cccc(O)c3n2)cc1Br	31	2	-67	22	4	-45
Cc1ccc(S(=O)(=O)N(C)C[C@@H]2OCCCC[C@H](C)Oc3ccc(NC(=O)Nc4ccc(F)cc4)cc3C(=O)N([C@H](C)CO)C[C@@H]2C)cc1	nt	nt	nt	nt	nt	61*
O=C1N[C@@H](Cc2c[nH]c3ccccc23)COC(=O)[C@H](Cc2ccc(F)cc2)C/C=C\C[C@@H]1CC(=O)N(CCO)Cc1ccccc1	1	14	15	3	41	1
O=C(NCCN1C(=O)S/C(=C\c2ccc(OC(F)F)cc2)C1=O)c1cnccn1	nt	1	-7	9	41	128*
O=C(C[C@H]1C[C@H]2c3cc(NS(=O)(=O)c4ccc(F)cc4)ccc3O[C@H]2[C@@H](CO)O1)NCC(F)(F)F	nt	nt	nt	nt	nt	0
COCC#Cc1cnc2c(c1)C(=O)N([C@@H](C)CO)C[C@H](C)[C@H](CN(C)C(=O)Nc1cc(F)ccc1F)O2	nt	nt	nt	nt	nt	-28
CC1Cc2ccccc2N1C(=S)NC(=O)c1ccc(Cl)cc1Cl (stereo not drawn)	20	-4	-13	14	40	62*
CC(C)CC#Cc1ccc2c(c1)O[C@H](CN(C)Cc1ccncc1)[C@@H](C)CN([C@@H](C)CO)S2(=O)=O	nt	nt	nt	nt	nt	73*
COc1ccc(-c2c[n+]3c(n2-c2ccccc2)SCC3)cc1OC	nt	-3	-1	6	-3	13
C[C@H](CO)N1C[C@H](C)[C@H](CN(C)Cc2ccc3c(c2)OCO3)OCCCC[C@H](C)Oc2ccc(NS(=O)(=O)c3ccc(F)cc3)cc2C1=O	nt	nt	nt	nt	nt	19
COc1cc(C(=O)Nc2ccc3c(c2)Cc2ccccc2-3)cc(OC)c1OC	25	14	7	5	47	13
CCc1ccc2c(c1)/C(=C/C(=O)c1cccs1)C(=O)N2	50	-12	80	-11	47	nt
O=C(C1CCC1)N1CC(=O)N2[C@H](CO)[C@H](c3ccc(C#CCc4ccccc4)cc3)[C@H]2C1	nt	nt	nt	nt	nt	83*
CC(=NNC(=S)Nc1cccc(Cl)c1)c1ccccn1	nt	57*	84	nt	nt	46
COc1ccc(S(=O)(=O)N2CC[C@@H]3[C@@H](CO)Nc4ccc(-c5ccc(C#N)cc5)cc4[C@@H]32)cc1	nt	nt	nt	nt	nt	63*
CS(=O)(=O)Nc1ccc2c(c1)[C@@H]1C[C@H](CC(=O)NCc3cccc(F)c3)O[C@@H](CO)[C@@H]1O2	nt	nt	nt	nt	nt	9
O=C(Nc1ccc(Nc2ccccc2)cc1)c1cccc(F)c1	75*	21	-61	7	-59	-92
C[C@@H]1CN([C@H](C)CO)C(=O)c2cc(C#CC3CC3)cnc2O[C@@H]1CN(C)C(=O)Nc1ccc(F)cc1	nt	nt	nt	nt	nt	13
CCC1CSC(Nc2ccc(C(=O)/C=C/c3ccc(OC)c(OC)c3)cc2)=N1 (stereo not drawn)	-16	7	87*	19	12	5
C[C@@H]1CCCCO[C@@H](CN(C)C(=O)Nc2ccc(C(F)(F)F)cc2)[C@@H](C)CN([C@H](C)CO)C(=O)c2cc(NS(=O)(=O)c3ccc(F)cc3)ccc2O1	nt	nt	nt	nt	nt	66*
SMILES	CSC inhib	Gli-Sufu antag	Shn3 3UTR inh	Beta cell apopt	Mdm2 MdmX PPI	PAX8 inh HTS
Cc1nn(Cc2ccccc2)c(C)c1C(=O)OCC(=O)c1cc(C)n(CC(F)(F)F)c1C	78*	4	25	9	29	nt
CCN1C/C(=C/c2cccc([N+](=O)[O-])c2)C(=O)/C(=C/c2cccc([N+](=O)[O-])c2)C1	85*	58*	99*	98*	nt	56
O=C(C[C@@H]1C=C[C@H](NS(=O)(=O)c2ccccc2)[C@@H](CO)O1)N1CCC(Cc2ccccc2)CC1	nt	nt	nt	nt	nt	10
CC(C)C1C(=O)N(Cc2cn(CCC3OCCO3)nn2)CCS(=O)(=O)N1Cc1ccc(-c2ccc(Cl)c(Cl)c2)cc1 (stereo not drawn)	nt	nt	89*	nt	nt	13
Cn1cnc(S(=O)(=O)N2CCCCN3[C@H](C2)[C@H](c2ccc(C4=CCCC4)cc2)[C@@H]3CO)c1	nt	nt	nt	nt	nt	-24
O=C(N/N=C/c1cccnc1)c1ccc(NC(=O)C(c2ccccc2)c2ccccc2)cc1	nt	19	31	110*	7	0
CN(C)c1ccc(/C=C/C=C2/SC(=S)N(c3ccccc3)C2=O)cc1	82*	3	17	20	31	nt
CCOC(=O)C(C)/C(C)=N\Nc1ccc([N+](=O)[O-])cc1[N+](=O)[O-] (stereo not drawn)	-1	41	56	12	16	6
CC(C)(C)C(=O)Nc1ccc(C(=O)N/N=C/c2ccccc2OC(=O)c2ccc(Cl)cc2)cc1	16	14	33	103*	47	10
Cc1ccc(S(=O)(=O)Nc2ccc3c(c2)C(=O)N([C@@H](C)CO)C[C@H](C)[C@H](CN(C)S(=O)(=O)c2cn(C)cn2)O3)cc1	nt	nt	nt	nt	nt	11
CC(=O)Oc1ccc(-c2csc(Nc3ccc(Cl)cn3)n2)cc1	95*	-37	-56	nt	18	-108
CN1C[C@@H](O)COC[C@H]2O[C@H](CC(=O)N3CCN(c4ccccc4)CC3)CC[C@@H]21	nt	nt	nt	nt	nt	-1
CCCCCCCCCCCCN1[C@@H](CC(=O)O)c2cc(C(F)(F)F)ccc2S1(=O)=O	104*	-2	-4	4	7	-16
COc1cccc(C#Cc2ccc([C@@H]3[C@@H](CO)N(C(=O)C4CCC4)[C@H]3C#N)cc2)c1	nt	nt	nt	nt	nt	70*
C(=N\Nc1nc2ccccc2[nH]1)/c1ccc2ncccc2c1	79*	-57	57	nt	-78	-32
